Calls of active or inactive are those of the source. How the source made its calls: active means hit-call score of the fitted dose curve at least 0.9, where 1 is the maximum; inactive means score below 0.9.

For orientation: AC50 means the midpoint of the concentration-response curve, whichever way the signal moves.

The assay can be described thus: BSK_LPS_PGE2: BioMAP Diversity Plus: LPS Assay for Prostaglandin E2 (PGE2) Biomarker Activity (AID 2283082). Conditions: primary human HUVEC with PBMC; actives raise or lower the signal. How it is done:
BSK_LPS is a cell-based, multiplexed-readout assay that uses umbilical vein endothelium and peripheral blood mononuclear cells, a human vascular primary cell co-culture, with measurements taken at 24 hours after chemical dosing in a 96-well plate.BSK_LPS_PGE2 is an assay component measured in the BSK_LPS assay. It measures PGE2 antibody related to regulation of gene expression using ELISA technology.Data from the assay component BSK_LPS_PGE2 was analyzed into 1 assay endpoint. This assay endpoint, BSK_LPS_PGE2, was analyzed with bidirectional fitting relative to DMSO as the negative control and baseline of activity. Using a type of binding reporter, gain or loss-of-signal activity can be used to understand changes in the signaling as they relate to the gene PTGER2. Furthermore, this assay endpoint can be referred to as a primary readout, because this assay has produced multiple assay endpoints where this one serves a signaling function. To generalize the intended target to other relatable targets, this assay endpoint is annotated to the gpcr intended target family, where the subfamily is rhodopsin-like receptor.
The levels of cell surface (or secreted, indicated by the prefix "s") biomarker endpoints were measured by ELISA. Overt cytotoxicity to cells in confluent adherent cultures (all systems other than the BT system) was assessed by measuring total protein levels using sulforhodamine B (SRB) staining in parallel cultures at the time of biomarker measurements, indicated as SRB endpoints. For proliferation assays for adherent cell types, individual cell types are cultured at sub-confluence and relative cell numbers quantified by SRB staining at time points optimized for each system (48 h: 3C and CASM3C systems; 72 h: BT and HDF3CGF systems; 96 h: SAg system). SRB was performed by staining cells with 0.1% SRB after fixation with 10% TCA and reading wells at 560 nm.Viability and proliferation of PBMC (T cells) was quantified by Alamar Blue reduction for the SAg and BT systems. For PBMC viability (referred to as PBMC Cytotoxicity within the assay endpoint names), cells were plated (75,000/well in a 96-well plate) and then chemical samples added for 1 h before addition of activators, SEB and TSST-1 (20 ng/mL final concentration each). Cells were incubated for 90 h. Then, Alamar Blue (20 uL/well) (Invitrogen, Cat DAL1100) was added for 6 h, and the plates were read with a fluorescence microplate reader at 546/580 nm (excitation/emission). For PBMC proliferation, cells were plated and activated as above but incubated for only 16 h prior to addition of Alamar Blue. Plates were read after 6 h.
`CC(=O)[C@H]1CC[C@H]2[C@@H]3CC=C4C[C@@H](O)CC[C@]4(C)[C@H]3CC[C@]12C`: the AC50 was 3.97 µM (active).

For `CC(=O)/C=C/C1=C(C)CCCC1(C)C`, the result was inactive.

As to `C=C(C)C(=O)O[C@H]1C[C@@H]2CC[C@@]1(C)C2(C)C`, the outcome was inactive. Still for that read-out and setting: as for `OC[C@H]1O[C@H](O[C@]2(CCl)O[C@H](CCl)[C@@H](O)[C@@H]2O)[C@H](O)[C@@H](O)[C@H]1Cl`, the entry is “inactive”; as for `CC[Si](OC(C)=O)(OC(C)=O)OC(C)=O`, “inactive”; as for `COC(=O)c1ccc(C)cc1`, “inactive”. For the compound `O=C(O)c1cn(C2CC2)c2cc(N3CCNCC3)c(F)cc2c1=O`, the result was inactive.

For the compound `C#C[C@]1(O)CC[C@H]2[C@@H]3CCC4=Cc5oncc5C[C@]4(C)[C@H]3CC[C@@]21C`, the AC50 was 3.97 µM (active). Regarding `Cc1ccc2n[nH]nc2c1`, the outcome was inactive. On to `CCCCC/C=C/C=C/C=O`, for which the AC50 was 25.3 µM (active). Turning to `CC(=O)O[C@]1(C(C)=O)CC[C@H]2[C@@H]3C[C@H](C)C4=CC(=O)CC[C@]4(C)[C@H]3CC[C@@]21C`, the outcome was inactive.

In the case of `O=C(O)c1ccc([N+](=O)[O-])cc1`, the result was inactive.

Consider `CC(=O)OCCC(C)CC(C)(C)C` (stereo not given), for which the outcome was inactive. The same measure, in the same setting: as for `c1ccc2c(c1)c1cccc3ccc4cccc2c4c31`, the entry is “inactive”; as for `NCCNCCN`, “inactive”. Regarding `CCCCCCCCCCCCCCCCCC(=O)OCC(CC)CCCC` (stereo not given), the result was inactive. With `O=[N+]([O-])c1cc(C(F)(F)F)ccc1Cl`, the outcome was inactive.

Take `c1ccc2sc(SN(C3CCCCC3)C3CCCCC3)nc2c1`: the AC50 is 13.1 µM (active). On to `N#Cc1ccc(CC(=NNC(=O)Nc2ccc(OC(F)(F)F)cc2)c2cccc(C(F)(F)F)c2)cc1`, for which the half-maximal activity concentration (AC50) is 2.68 µM (active). In the case of `CCCCC(CC)COC(=O)/C=C\C(=O)OCC(CC)CCCC` (stereo not given), the outcome was inactive.

As to `CCCCCCCCCC=O`, the outcome was inactive. In the case of `CC(C)Oc1ccccc1O`, the result was inactive. Regarding `CC(=O)Nc1ccccc1O`, the result was inactive. Regarding `O=C1CCCCCCCCCCCCCCO1`, the AC50 was 3.97 µM (active).

For the compound `CCn1c2ccccc2c2cc(N)ccc21`, the AC50 was 5.42 µM (active). `CC1COc2ccccc2N1C(=O)C(Cl)Cl` (stereo not given): the outcome was inactive. As for `CCc1c(C)cc(N)c(CC)c1N`, the outcome was inactive. On to `C=C[Si](OCC)(OCC)OCC`, for which the result was inactive. On the same count and under the same terms, as for `C[C@H]1C[C@@H]2[C@H]([C@@H](O)C[C@@]3(C)[C@H]2CC[C@]3(O)C(=O)CO)[C@@]2(C)C=CC(=O)C=C12`, the entry is “inactive”. Same read-out and setting: with `O=C(O)c1cn(-c2ccc(F)cc2)c2cc(N3CCNCC3)c(F)cc2c1=O` the entry was “inactive”. As to `CNC[C@H](O)c1cccc(O)c1`, the AC50 was 0.167 µM (active).

Turning to `Cc1cc(C2(c3cc(C)c(O)cc3C)OS(=O)(=O)c3ccccc32)c(C)cc1O`, the result was inactive. On the same count and under the same terms, with `O=C=NC1CCC(CC2CCC(N=C=O)CC2)CC1` (stereo not given) the entry was “inactive”.

`CN(CCOc1ccc(CC2SC(=O)NC2=O)cc1)c1ccccn1` (stereo not given): the AC50 is 0.121 µM (active). `COc1cc(C=O)ccc1OC(=O)C(C)C`: the result was inactive. Take `O=C1OC2(c3cc(Br)c(O)c(Br)c3Oc3c2cc(Br)c(O)c3Br)c2c(Cl)c(Cl)c(Cl)c(Cl)c21`: the AC50 is 3.33 µM (active). Consider `O=P(c1ccccc1)(c1ccccc1)c1ccccc1`, for which the result was inactive. Take `C=CCOC(=O)CCC1CCCCC1`: the outcome was inactive.

On to `O=C(O)C[C@H](O)C[C@H](O)/C=C/c1c(C2CC2)nc2ccccc2c1-c1ccc(F)cc1`, for which the outcome was inactive. Still for that read-out and setting: with `CCCCC(CC)COCCC#N` (stereo not given) the entry was “inactive”.
